# MITF inh – MITF inhibitors, primary screen, biochemical, AlphaScreen, human. Microphthalmia-associated transcription factor (Homo sapiens), O75030. AlphaScreen MITF homodimerization, bead proximity signal. inhibition, % at 2.6 µM. actives 0.91% (n = 650,000). AID 1259374, 2018; in the data active means inhibition above about 50%;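 further: 0% = vehicle wells with protein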
# Target sequence (O75030 whole entry, looked up): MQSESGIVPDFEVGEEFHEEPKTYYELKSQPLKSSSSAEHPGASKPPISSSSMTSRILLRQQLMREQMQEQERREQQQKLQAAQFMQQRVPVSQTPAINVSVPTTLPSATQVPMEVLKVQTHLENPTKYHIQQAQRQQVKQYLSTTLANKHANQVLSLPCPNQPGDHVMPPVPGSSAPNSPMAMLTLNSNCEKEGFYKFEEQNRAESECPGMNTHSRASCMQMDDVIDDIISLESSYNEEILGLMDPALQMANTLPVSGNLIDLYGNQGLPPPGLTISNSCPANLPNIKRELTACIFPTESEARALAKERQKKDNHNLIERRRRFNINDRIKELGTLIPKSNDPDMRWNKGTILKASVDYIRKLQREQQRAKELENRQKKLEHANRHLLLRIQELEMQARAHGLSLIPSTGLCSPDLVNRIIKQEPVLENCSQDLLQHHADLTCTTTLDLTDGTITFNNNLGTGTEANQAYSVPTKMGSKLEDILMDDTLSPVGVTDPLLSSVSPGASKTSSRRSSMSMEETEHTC
# FBW7 activator – FBW7 E3 ligase activators, primary screen, biochemical, AlphaScreen, human | F-box/WD repeat-containing protein 7 (Homo sapiens), Q969H0 | AlphaScreen FBW7–phospho-cyclin E peptide binding, activator screen | normalized activity (activation), % at 26.1 µM | actives 0.13% (n = 650,000); in the data active means normalized activity above about 1.9%;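 further: purified mutant Fbw7 with reduced substrate affinity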
# TEAD-YAP inh – TEAD-YAP interaction inhibition, primary screen, TEAD-YAP interaction inhibitor project, luminescence, HEK-TIYL cells; actives 1.4% (n = 640,000); AID 1259422, 2018; inhibition, % at 9.12 µM; TEAD-Gal4/YAP UAS-luciferase luminescence; in the data active means inhibition above about 32%;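 further: 0% = median of test compound wells and 100% = reference inhibitor wells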
# GPR151 activ – activators of human GPR151, primary screen, cell-based, PathHunter beta-arrestin, luminescence; activation, % at 11.2 µM; G-protein coupled receptor 151 (Homo sapiens), Q8TDV0; actives 1% (n = 650,000); PathHunter beta-arrestin GPR151 cells; in the data active means activation above about 4.9%;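 further: 0% = median of compound wells and 100% = cells with positive control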
# Active calls of the source: *. An excerpt weighted towards active compounds, which were near 3.4% of everything screened.
SMILES,MITF inh,FBW7 activator,TEAD-YAP inh,GPR151 activ
Oc1c(CN2CCN(Cc3ccc4cccnc4c3O)CC2)ccc2cccnc12,114*,0,38*,-2
O=C(CSc1nnc2c(n1)[nH]c1ccccc12)Nc1ccc(Cl)cn1,6,0,57*,0
COC(=O)c1c(NC(=O)c2cc3ccccc3oc2=O)sc(C)c1-c1ccccc1,4,0,5,1
COc1ccc(OC)c(NC(=O)c2cnc(N3CCN(c4ccccn4)CC3)c3ccccc23)c1,2,0,46*,3
O=C(Nc1nc(CCC(=O)N2CCCCCC2)cs1)NC1CCCCC1,-2,0,41*,2
CC(=O)C1=C(C)NC(SCC(=O)c2ccccc2)=C(C#N)C1c1ccco1 (stereo unspecified),14,1,-19,-1
COc1cc2nc(CN3CCCCC3)[nH]c(=O)c2cc1OC,10,0,1,1
c1csc(Cn2nnnc2CN2CCN(C3CCCC3)CC2)c1,12,0,6,0
c1cncc(CNc2ncnc3nc(Nc4ccc5ncccc5c4)[nH]c23)c1,-3,0,38*,-2
CCN(CC)c1ccc2c(Cl)c(Br)c(=O)oc2c1,6,6.2*,1,-1
CCOc1ccc2ccccc2c1C(=O)NCc1cccs1,9,1,2,-1
CCn1nc([N+](=O)[O-])nc1N/N=C/c1ccccc1O,2,0,9,0
COc1ccccc1N1C(=O)NC(=O)/C(=C\c2ccco2)C1=O,62*,-1,0,0
COc1cccc(CN2CCc3nc(-c4ccccn4)nc(N4CCCC4)c3C2)c1,12,-1,41*,0
O=C1CCC([N+](=O)[O-])([N+](=O)[O-])c2nn(-c3ccccc3)nc21,8,0,2,1
O=C(OCc1cc(=O)n2c(n1)sc1ccccc12)C12CC3CC(CC(O)(C3)C1)C2,19,0,75*,-1
COc1cc(S(=O)(=O)NCc2ccccn2)ccc1Cl,2,0,37*,2
CC1CCCC(NC(=O)C2N(Cc3ccc(Cl)cc3)C(=O)C3C(C(=O)Nc4ccc(Cl)cc4)C4C=CC32O4)C1C (stereo unspecified),4,0,-3,0
CCCCCCCC(=O)Nc1ccc(C(=O)Nc2ccc(O)c(C(=O)O)c2)cc1,50,4.1*,-7,0
N#Cc1cc2cc3c(cc2nc1SCC(=O)NCc1cccs1)OCCO3,7,1,46*,-1
Cc1ccc(C)n1-c1ccc(C(=O)O)cc1O,62*,-1,-10,-1
CCOc1ccc(C(=O)Nc2cccc(NC(=O)c3cccc(Cl)c3)c2)cc1Br,3,0,1,1
CCOC(=O)CCC(=O)N1CCC(c2ccccc2)C1 (stereo unspecified),9,0,-8,-1
Cc1cc(C(=O)N/N=C/c2cc(N=Nc3ccccc3)ccc2O)n[nH]1,28,0,62*,0
Cc1c2oc3c(C)ccc(C(=O)N[C@@H]4C(=O)N[C@H](C(C)C)C(=O)N5CCC[C@H]5C(=O)N(C)CC(=O)N(C)[C@@H](C(C)C)C(=O)O[C@@H]4C)c3nc-2c(C(=O)N[C@@H]2C(=O)N[C@H](C(C)C)C(=O)N3CCC[C@H]3C(=O)N(C)CC(=O)N(C)[C@@H](C(C)C)C(=O)O[C@@H]2C)c(N)c1=O,5,0,96*,0
SMILES,MITF inh,FBW7 activator,TEAD-YAP inh,GPR151 activ
O=C(N/N=C/c1ccccc1O)c1cccc2cc[nH]c12,5,-1,81*,2
COc1cc(OC)cc(C(=O)N2CCN(Cc3cc(OC)c(OC)cc3OC)CC2)c1,49,0,-2,3
CCc1cc(-c2nc(N)ncc2-c2ccc(Br)cc2)c(O)cc1OC,1,0,-3,0
O=C(N/N=C/c1cccc([N+](=O)[O-])c1O)c1cccc([N+](=O)[O-])c1,53*,-1,8,0
CCOc1ccc(/C=C/c2nc3ccccc3c(=O)o2)cc1,-3,0,83*,-8
O=C1N=C(N2CCCCC2)S/C1=C\c1cccc(O)c1,4,0,-14,-1
CCn1c2ccccc2c2cc(CN3CCN(Cc4ccc(OC)c(OC)c4OC)CC3)ccc21,42,0,-3,-1
O=[N+]([O-])c1ccccc1OCCN1CCCC1,10,0,-5,0
COc1ccc(N/C=C/C(=O)c2cc(OC)c(OC)c(OC)c2)cc1,15,0,42*,-1
O=C(Nc1nc2ccc([N+](=O)[O-])cc2s1)C(Cl)Cl,14,0,3,-1
COc1ccc(OC)c(/C=C2\C(=O)ON=C2c2ccccc2)c1,77*,0,-8,0
Cc1cc(NNC(=O)c2ccccc2Cl)c2cccc(C)c2n1,-11,0,40*,0
COc1cc(NC(=O)c2cc(-c3ccccc3O)on2)c(OC)cc1Cl,12,0,-5,-2
CNC(=O)c1c(C)oc2ccc(OC)cc12,2,0,6,2
CCOCCCNC(=O)c1ccc2c(=O)n(Cc3ccco3)c(=S)[nH]c2c1,17,1,18,-1
COC(=O)c1sc(-c2ccccc2)cc1NC(=O)c1ccc([N+](=O)[O-])o1,-4,0,-11,0
CN1CCN(CC(=O)Nc2c(C(=O)C3CC3)oc3ccccc23)CC1,-1,0,-10,1
Cc1ccc(SCC(=O)NC2CC2)cc1,15,0,-19,-1
Cc1ccnc(NC(=O)CCC(=O)N(CC(=O)NCCc2ccccc2)C2CCCC2)c1,-2,0,-10,3
COc1ccc(C(=O)O)cc1N1C(=O)C2C3C=CC(C3)C2C1=O (stereo unspecified),2,0,-1,1
CC1(C)C2CC=C(/C=N/Nc3ccc(S(=O)(=O)N4CCOCC4)cc3[N+](=O)[O-])C1C2 (stereo unspecified),12,0,4,1
CCC(c1nnnn1C(C)C)N1CCN(c2ccc(OC)cc2)CC1 (stereo unspecified),22,0,-2,0
CCOc1ccc(N(C)S(=O)(=O)c2ccc3[nH]cc(C(=O)N(CC)Cc4ccccc4)c(=O)c3c2)cc1,3,0,-1,-1
NC(=O)CSc1nnc(-c2cccnc2)n1-c1cccc(C(F)(F)F)c1,5,0,10,-1
CCCc1cc(-c2oncc2-c2ccc3c(c2)OCCO3)c(O)cc1OC,-4,0,51*,0
SMILES,MITF inh,FBW7 activator,TEAD-YAP inh,GPR151 activ
COc1ccc(N(Cc2cccs2)C(=O)CCl)cc1,7,0,23,-1
O=C(COc1ccc(Cl)cc1Cl)Nc1ccc(O)cc1,-3,0,32*,1
O=C(OCc1csc(Nc2ccccc2)n1)C1CC2C=CC1C2 (stereo unspecified),-6,0,38*,-4
CCOC(=O)c1c(NC(=O)CSc2nnc(CNC(=O)Cc3ccc(OC)cc3)n2-c2ccccc2OC)sc2c1CCC2,0,0,5,0
CCC1CCC(C(=O)NC(C(=O)NCCc2ccc(S(N)(=O)=O)cc2)C(C)C)CC1 (stereo unspecified),-16,0,40*,-1
CNC(=O)c1ccccc1Nc1cc(Nc2ccc(-c3cncnc3)cc2)ncc1C(F)(F)F,8,0,32*,1
CCOc1cc(C#N)c(NC(=O)c2cccnc2)cc1OCC,-1,0,55*,1
